Data published in PubChem BioAssay.
The source made the active and inactive calls.

Tests used:
[1] = system: PRMT1 (protein arginine N-methyltransferase 1); experiment: small molecules binding arginine methyltransferase PRMT1 – biochemical, small-molecule microarray, 635 nm fluorescence, primary screen (AID 1088); conditions: higher = more signal;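 note: binding of Prmt1 protein to compounds spotted on small-molecule microarray slides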
[2] = growth effects on S. cerevisiae YJM789 – YJM789 clinical isolate, OD600, 24 h, basal, primary screen (AID 1089); conditions: higher = more signal, called active from +8 up or from −8 down;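 note: growth of clinical yeast isolate S. cerevisiae YJM 789 seeded 1000 cells per well; test concentration not given here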
[3] = S. pombe growth modifiers, basal conditions – strain 972, OD600, 24 h, no modulator, primary screen (AID 1090);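 note: basal condition with compound alone and no growth modifier present; test concentration not given here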; conditions: S. pombe 972 growth, higher = more signal, called active from +8 up or from −8 down
[4] = budding yeast growth modifiers under rapamycin – strain BY4716, OD600, 96 h, primary screen (AID 1091); note: test concentration not given here; conditions: S. cerevisiae BY4716 + rapamycin, higher = more signal, called active from +8 up or from −8 down
[5] = molecular target: Torsin-1A-interacting protein 2 (Homo sapiens) (UniProt Q8NFQ8); experiment: small molecules binding lysate-expressed LULL1 – cell lysate, human LULL1 lysate, 635/667 nm fluorescence, primary screen (AID 1092); conditions: small-molecule microarray, hLULL1 lysate binding, 635 nm fluorescence; higher = more signal;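 note: probe is lysate of COS7 cells overexpressing human LULL1; score merges per-feature 667 nm fluorescence with signal-to-noise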
Chain of Torsin-1A-interacting protein 2 (Homo sapiens) (Q8NFQ8 whole entry, looked up): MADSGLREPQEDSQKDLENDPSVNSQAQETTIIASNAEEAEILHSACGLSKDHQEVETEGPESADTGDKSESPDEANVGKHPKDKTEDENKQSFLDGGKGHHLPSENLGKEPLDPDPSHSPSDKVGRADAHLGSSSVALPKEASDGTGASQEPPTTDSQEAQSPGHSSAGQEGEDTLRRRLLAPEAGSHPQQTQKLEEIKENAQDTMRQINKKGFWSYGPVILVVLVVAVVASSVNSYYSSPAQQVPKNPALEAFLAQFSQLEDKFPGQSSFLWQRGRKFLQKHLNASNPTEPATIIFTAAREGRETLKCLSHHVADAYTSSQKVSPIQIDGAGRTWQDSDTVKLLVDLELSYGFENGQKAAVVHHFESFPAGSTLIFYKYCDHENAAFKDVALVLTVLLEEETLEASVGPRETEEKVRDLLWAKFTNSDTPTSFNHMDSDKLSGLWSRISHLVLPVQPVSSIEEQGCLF

[6] = optical density change of DRC41 E. coli – strain DRC41, OD650, 24 h, E. coli filamentation project, primary screen (AID 1093);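 note: MC1000 strain lacking acrAB efflux and sulA so SOS filamentation is blocked; test concentration not given here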; conditions: E. coli DRC41 growth, higher = more signal, called active from +8 up or from −8 down
[7] = probe aLefty2 binding to arrayed compounds – biochemical, biotinylated probe, 635/667 nm fluorescence, primary screen (AID 1094); conditions: small-molecule microarray, higher = more signal;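 note: score merges spot fluorescence near 667 nm with spot signal-to-noise ratio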
[8] = system: Noggin (protein binding on small-molecule microarray); experiment: small molecules binding Noggin protein – biochemical, 635/667 nm fluorescence, primary screen (AID 1095); conditions: 635 nm fluorescence, higher = more signal;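 note: score merges 667 nm feature fluorescence with signal to noise over triplicate slides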
[9] = molecular target: Neurogenic locus notch homolog protein 3 (Homo sapiens) (UniProt Q9UM47); experiment: small molecules binding NOTCH3 protein – biochemical, 635/667 nm fluorescence, primary screen (AID 1096); conditions: small-molecule microarray, 635 nm fluorescence, higher = more signal
Chain of Neurogenic locus notch homolog protein 3 (Homo sapiens) (Q9UM47 whole entry, looked up): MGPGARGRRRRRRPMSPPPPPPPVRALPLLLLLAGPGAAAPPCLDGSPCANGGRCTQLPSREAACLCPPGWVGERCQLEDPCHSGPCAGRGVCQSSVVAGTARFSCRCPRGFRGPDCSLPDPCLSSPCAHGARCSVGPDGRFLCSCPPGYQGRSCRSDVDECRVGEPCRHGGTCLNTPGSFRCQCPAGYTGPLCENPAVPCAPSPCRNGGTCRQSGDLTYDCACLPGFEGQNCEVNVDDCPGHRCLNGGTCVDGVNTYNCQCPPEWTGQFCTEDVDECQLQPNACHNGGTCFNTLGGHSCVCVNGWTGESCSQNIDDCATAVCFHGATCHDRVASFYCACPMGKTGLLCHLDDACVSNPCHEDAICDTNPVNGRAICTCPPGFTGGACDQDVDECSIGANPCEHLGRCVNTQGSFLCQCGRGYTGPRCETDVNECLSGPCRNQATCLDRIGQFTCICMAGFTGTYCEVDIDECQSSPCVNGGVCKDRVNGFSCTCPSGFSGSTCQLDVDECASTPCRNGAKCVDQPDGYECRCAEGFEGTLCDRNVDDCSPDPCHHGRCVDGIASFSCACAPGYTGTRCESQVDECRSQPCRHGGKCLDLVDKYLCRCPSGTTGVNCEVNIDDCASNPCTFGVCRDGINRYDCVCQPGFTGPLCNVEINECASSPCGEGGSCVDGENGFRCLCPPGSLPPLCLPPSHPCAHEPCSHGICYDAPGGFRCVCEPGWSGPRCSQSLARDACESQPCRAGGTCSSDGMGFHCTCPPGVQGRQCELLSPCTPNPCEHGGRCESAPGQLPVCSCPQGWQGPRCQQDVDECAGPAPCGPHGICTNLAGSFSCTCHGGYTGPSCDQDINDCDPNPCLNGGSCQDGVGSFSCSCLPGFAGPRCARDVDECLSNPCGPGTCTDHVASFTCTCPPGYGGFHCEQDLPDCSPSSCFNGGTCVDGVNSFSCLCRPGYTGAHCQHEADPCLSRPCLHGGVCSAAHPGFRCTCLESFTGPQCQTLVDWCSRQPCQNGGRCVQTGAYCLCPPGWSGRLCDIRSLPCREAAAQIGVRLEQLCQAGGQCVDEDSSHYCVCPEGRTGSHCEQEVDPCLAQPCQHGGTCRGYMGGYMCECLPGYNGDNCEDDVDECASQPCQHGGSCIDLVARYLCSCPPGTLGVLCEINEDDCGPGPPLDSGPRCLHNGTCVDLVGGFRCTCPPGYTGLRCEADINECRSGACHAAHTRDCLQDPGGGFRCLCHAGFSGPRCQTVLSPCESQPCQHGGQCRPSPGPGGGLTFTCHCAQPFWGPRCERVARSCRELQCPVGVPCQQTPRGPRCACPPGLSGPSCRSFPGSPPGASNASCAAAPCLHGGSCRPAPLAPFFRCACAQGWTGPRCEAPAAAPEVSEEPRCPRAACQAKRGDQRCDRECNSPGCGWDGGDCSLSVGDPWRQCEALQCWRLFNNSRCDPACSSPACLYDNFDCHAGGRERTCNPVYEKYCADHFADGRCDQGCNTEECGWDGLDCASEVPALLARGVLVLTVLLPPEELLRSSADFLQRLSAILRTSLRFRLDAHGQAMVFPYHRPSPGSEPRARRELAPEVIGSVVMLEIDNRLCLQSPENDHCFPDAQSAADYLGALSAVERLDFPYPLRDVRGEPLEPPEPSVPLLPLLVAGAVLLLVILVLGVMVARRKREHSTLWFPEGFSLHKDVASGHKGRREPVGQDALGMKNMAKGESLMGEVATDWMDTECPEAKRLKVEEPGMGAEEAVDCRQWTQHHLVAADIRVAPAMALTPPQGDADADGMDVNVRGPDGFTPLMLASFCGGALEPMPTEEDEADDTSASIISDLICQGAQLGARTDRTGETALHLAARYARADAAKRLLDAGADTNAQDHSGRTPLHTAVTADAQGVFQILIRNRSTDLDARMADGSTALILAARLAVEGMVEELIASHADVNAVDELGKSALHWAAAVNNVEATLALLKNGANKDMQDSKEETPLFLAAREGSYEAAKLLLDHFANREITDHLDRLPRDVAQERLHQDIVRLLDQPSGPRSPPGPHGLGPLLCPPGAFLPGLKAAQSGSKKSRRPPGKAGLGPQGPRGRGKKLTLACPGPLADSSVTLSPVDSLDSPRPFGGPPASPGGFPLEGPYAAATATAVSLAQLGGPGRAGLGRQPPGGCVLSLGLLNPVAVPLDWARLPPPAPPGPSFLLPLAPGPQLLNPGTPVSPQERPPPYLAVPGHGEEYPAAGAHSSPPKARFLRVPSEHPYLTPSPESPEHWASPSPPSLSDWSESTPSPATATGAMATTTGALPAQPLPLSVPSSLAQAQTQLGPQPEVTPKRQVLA

[10] = probe aEGFR binding to arrayed compounds – biochemical, biotinylated probe, 635/667 nm fluorescence, primary screen (AID 1097); conditions: small-molecule microarray, higher = more signal;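 note: probe is a biotinylated anti-EGFR antibody binding compounds printed on slides; score combines fluorescence near 667 nm and signal to noise of each spot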

Row | Structure (SMILES) | composite z-score [1] | z-score [2] | z-score [3] | z-score [4] | composite z-score [5] | z-score [6] | composite z-score [7] | composite z-score [8] | composite z-score [9] | composite z-score [10]
1 | O=C(CS)NCCCCCNC(=O)[C@H]1C[C@H]2C(=O)N[C@@H](Cc3ccccc3)C(=O)N2[C@H]1c1cccc(OCCO)c1 | 1.52 | -3.02 (inactive) | -0.991 (inactive) | -0.276 (inactive) | 2.55 | 1.94 (inactive) | 0.0669 | 1.44 | 1.09 | 0.12
2 | CN(C)CCCC[C@@H]1NC(=O)[C@@H]2C[C@H](C(=O)NCc3ccc(F)cc3)[C@H](c3cccc(OCCO)c3)N2C1=O | 1.55 | -0.65 (inactive) | -1.41 (inactive) | -0.663 (inactive) | 2.96 | -0.0129 (inactive) | 0.823 | 1.97 | 1.11 | -0.0953
3 | COc1cc(NN2C(C(O)c3ccccc3)C=CC3C(=O)N(c4ccccc4)C(=O)C32)cc(OC)c1OC (stereo not given) | 1.34 | 0.694 (inactive) | -0.933 (inactive) | 0.126 (inactive) | 3.5 | -0.288 (inactive) | 0.17 | 0.833 | 1.03 | 0.016
4 | COCCOC(=O)N1C(=O)[C@@]2(c3cc(C#CCC(C(=O)OC)C(=O)OC)ccc31)[C@H](c1ccc(OCCO)cc1)N1[C@H](c3ccccc3)[C@H](c3ccccc3)OC(=O)[C@H]1[C@@H]2C(=O)NC[C@H](O)c1ccccc1 | 1.53 | 2.11 (inactive) | 1.7 (inactive) | 7.38 (inactive) | 3.51 | 0.0053 (inactive) | -0.426 | 1.46 | 1.08 | -0.0389
5 | C=CCN1C(=O)[C@]2(Cc3ccccc31)N=C(c1ccc(OCCCO)cc1)O[C@@H]2c1ccccc1 | 1.33 | -2.2 (inactive) | -4.05 (inactive) | 0.259 (inactive) | 2.76 | -2.56 (inactive) | 0.235 | 0.555 | 0.923 | 0.0786
6 | CC(=O)N1Cc2ccccc2C[C@@]2(N=C(c3ccc(OCCCO)cc3)O[C@H]2c2ccccc2)C1=O | 1.53 | -3.56 (inactive) | -3.68 (inactive) | 17.1 (active) | 3.32 | 1.5 (inactive) | 0.215 | 1.47 | 1.11 | 0.107
7 | O=C1C2C=CC(C(O)c3ccc(-c4ccccc4)s3)N(Nc3ccccc3F)C2C(=O)N1c1ccccc1 (stereo not given) | 1.33 | 0.264 (inactive) | 0.167 (inactive) | 1.58 (inactive) | 2.85 | -1.82 (inactive) | 0.207 | -0.243 | 1.02 | 0.232
8 | C=CCC(OC(C)=O)[C@@H]1[C@@H](N(Cc2ccc(-c3cccc(C(F)(F)F)c3)o2)C(=O)c2ccc(C)cc2)c2cc(OCCCO)ccc2N1C(=O)c1ccc2ccccc2n1 (stereo not given in full) | -0.0077 | -0.269 (inactive) | -0.546 (inactive) | 0.28 (inactive) | 0.42 | 1.44 (inactive) | -0.0286 | 0.605 | 0.309 | -0.147
9 | O=C(NCc1ccccc1)[C@@H]1c2ccccc2C(=O)N(C2CCCCC2)[C@H]1c1ccc(CO)cc1 | 1.47 | -0.406 (inactive) | -0.577 (inactive) | 0.39 (inactive) | 2.53 | -0.175 (inactive) | -0.322 | 1.41 | 1.03 | -0.352
10 | O=C1C2C=CC(C(O)c3ccc(Br)cc3)N(n3cnnc3)C2C(=O)N1Cc1ccccc1 (stereo not given) | 1.56 | -26.6 (active) | -16 (active) | 0.881 (inactive) | 2.83 | -0.415 (inactive) | 0.126 | 0.57 | 1.03 | 0.115
11 | COC(=O)[C@@]1(Cc2ccc(F)cc2)[C@H]2c3cc(C(=O)N(C)C)n(CCCNc4ccc(C(F)(F)F)cc4Cl)c3C[C@H]2CN1C(=O)c1ccccc1 | 1.41 | 0.406 (inactive) | 1.06 (inactive) | 5.11 (inactive) | 3.36 | -1.3 (inactive) | 0.555 | 0.282 | 1.02 | 0.361
